# Measured values reported in PubChem BioAssay (EPA / NIEHS).
# Results filed as inconclusive are left out. The source made the active and inactive calls. Rule for the calls: active = hit-call score of the fitted dose curve at least 0.9, where 1 is the maximum; inconclusive = response in the unintended direction; inactive = score below 0.9.
# Test system: not listed separately
# Test: TOX21_p53_BLA_p2_viability: Viability Assessment in the Tox21 HCT-116 p53 Agonism Beta-lactamase Assay, Phase 2 (AID 2283591);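 note: compound exposure lasted 16 h at 37 °C; actives lower the ATP signal meaning cytotoxicity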
# Outline: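 HCT116 p53-bla cells, 4000/well, dosed after 5 h plating (217-fold dilution of DMSO stocks) and incubated 16 h at 37C. Viability taken as cellular ATP by CellTiter-Glo luminescence after 30 min RT; signal loss marks cytotoxicity.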
row,Compound,outcome
1,COC(=O)[C@H]1[C@H]2C[C@@H]3c4[nH]c5cc(OC)ccc5c4CCN3C[C@H]2C[C@@H](OC(=O)/C=C/c2cc(OC)c(OC)c(OC)c2)[C@@H]1OC,inactive
2,Cn1c(=O)c2[nH]c(Br)nc2n(C)c1=O,inactive
3,Cc1cc(-c2ccccc2)nnc1NCCN1CCOCC1,inactive
4,COC(=O)C1=C(C)NC(C)=C(C(=O)O[C@@H]2CCCN(Cc3ccccc3)C2)[C@@H]1c1cccc([N+](=O)[O-])c1,inactive
5,CC1(C)C(O)C(C)(C)C1O (stereo not drawn),inactive
6,COC(=O)C1CC(=O)C(C(=O)OC)CC1=O (stereo not drawn),inactive
7,CO[Si](OC)(OC)OC,inactive
8,O=C(O)c1ccccc1S,inactive
9,CCN1CCN(c2cc3c(cc2F)c(=O)c(C(=O)O)cn3C2CC2)CC1,inactive
10,CC(C)(C)OC=O,inactive
11,CCN(CC)S(=O)(=O)c1ccc(C(=O)O)cc1,inactive
12,CNCCS(=O)(=O)O,inactive
13,COc1ccc(C(=O)Nc2ccccc2)cc1[N+](=O)[O-],inactive
14,O=C(OOC(=O)c1ccccc1)c1ccccc1,inactive
15,COc1cc(OC)c(C(=O)CCCN2CCCC2)c(OC)c1,inactive
16,Cc1[nH]cnc1CN1CCc2c(c3ccccc3n2C)C1=O,inactive
17,CC12CCC(C(=O)C1=O)C2(C)C (stereo not drawn),inactive
18,c1cnccn1,inactive
19,COc1ccccc1OCC(O)COC(N)=O (stereo not drawn),inactive
20,CCC(=O)C=CC1C(C)=CCCC1(C)C (stereo not drawn),inactive

row,Compound,outcome
1,CC1(C)CCC(NC(=O)[C@@H](N)CCC(=O)O)CC1,inactive
2,CCN[C@@H]1C[C@H](N)[C@@H](OC2OC(CN)=CCC2N)[C@H](O)[C@H]1O[C@H]1OC[C@](C)(O)[C@H](NC)[C@H]1O (stereo partly drawn),inactive
3,Nc1ccc2ccccc2c1S(=O)(=O)O,inactive
4,CC(C)Cc1ccc([C@@H](C)C(=O)NS(C)(=O)=O)cc1,inactive
5,Cc1cc(C)c(NC(=O)CN(CC(=O)O)CC(=O)O)c(C)c1Br,inactive
6,CCOC(=O)c1ccc(NC(=O)CN2CCCCC2)cc1,inactive
7,CC(C)CCC[C@@H](C)[C@H]1CC[C@H]2[C@@H]3CC=C4C[C@@H](O)CC[C@]4(C)[C@H]3CC[C@]12C,inactive
8,CCC(=O)OCC(=O)[C@@]1(OC(=O)CC)[C@H](C)C[C@H]2[C@H]3[C@H]([C@@H](O)C[C@@]21C)[C@@]1(C)C=CC(=O)C=C1C[C@H]3Cl,inactive
9,C[Si](C)(C)C,inactive
10,Nc1nc(-c2ccccc2)c(Br)c(=O)[nH]1,inactive
11,O=C(O)CSCC(=O)NC1CCSC1=O (stereo not drawn),inactive
12,O=C(O)c1cccc(C(=O)O)c1C(=O)O,inactive
13,CCCCCCCCCCCCOC(=O)c1ccc(O)cc1,inactive
14,C[N+](C)(C)CCOC(N)=O,inactive
15,Cc1cc(O)cc2c1O[C@](C)(CCC[C@H](C)CCC[C@H](C)CCCC(C)C)CC2,inactive
16,N[C@H]1C(O)O[C@H](CO)[C@@H](O)[C@@H]1O (stereo partly drawn),inactive
17,CO/N=C(\C(=O)N[C@@H]1C(=O)N2C(C(=O)OCOC(=O)C(C)(C)C)=C(/C=C\c3scnc3C)CS[C@H]12)c1csc(N)n1,inactive
18,C=C(C)C1CCC(C)(O)CC1 (stereo not drawn),inactive
19,CCCCCCCCCCCCCCCCCCOP(=O)([O-])OC1CC[N+](C)(C)CC1,inactive

# Biological target: Cellular tumor antigen p53 (Homo sapiens) (UniProt P04637)
# Sequence (P04637 whole entry, looked up): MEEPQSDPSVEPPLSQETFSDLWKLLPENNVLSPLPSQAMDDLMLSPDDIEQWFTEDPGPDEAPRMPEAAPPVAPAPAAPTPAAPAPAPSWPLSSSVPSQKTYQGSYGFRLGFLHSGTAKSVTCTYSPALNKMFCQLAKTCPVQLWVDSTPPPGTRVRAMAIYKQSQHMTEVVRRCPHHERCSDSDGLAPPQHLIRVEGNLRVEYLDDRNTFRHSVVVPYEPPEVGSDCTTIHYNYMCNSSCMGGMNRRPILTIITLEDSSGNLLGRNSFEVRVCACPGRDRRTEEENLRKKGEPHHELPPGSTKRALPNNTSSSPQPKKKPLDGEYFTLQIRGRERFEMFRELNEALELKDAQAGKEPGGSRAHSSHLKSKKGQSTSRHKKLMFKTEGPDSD
# Test: TOX21_p53_BLA_p2_ratio: Tox21 HCT-116 p53 Agonism Beta-lactamase Assay, Ratio, Phase 2 (AID 2283592)
# Outline: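 Read-out is the blue/green (460/530 nm, 405 nm excitation) ratio after 2 h CCF4-AM loading, fitted as gain versus DMSO. Compounds, pinned at 217-fold dilution from DMSO stocks, stayed 16 h on HCT-116 beta-lactamase reporter cells seeded 5 h earlier.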
row,Compound,outcome
1,COC(=O)[C@H]1[C@H]2C[C@@H]3c4[nH]c5cc(OC)ccc5c4CCN3C[C@H]2C[C@@H](OC(=O)/C=C/c2cc(OC)c(OC)c(OC)c2)[C@@H]1OC,inactive
2,Cn1c(=O)c2[nH]c(Br)nc2n(C)c1=O,inactive
3,Cc1cc(-c2ccccc2)nnc1NCCN1CCOCC1,inactive
4,COC(=O)C1=C(C)NC(C)=C(C(=O)O[C@@H]2CCCN(Cc3ccccc3)C2)[C@@H]1c1cccc([N+](=O)[O-])c1,inactive
5,CC1(C)C(O)C(C)(C)C1O (stereo not drawn),inactive
6,COC(=O)C1CC(=O)C(C(=O)OC)CC1=O (stereo not drawn),inactive
7,CO[Si](OC)(OC)OC,inactive
8,O=C(O)c1ccccc1S,inactive
9,CCN1CCN(c2cc3c(cc2F)c(=O)c(C(=O)O)cn3C2CC2)CC1,inactive
10,CC(C)(C)OC=O,inactive
11,CCN(CC)S(=O)(=O)c1ccc(C(=O)O)cc1,inactive
12,CNCCS(=O)(=O)O,inactive
13,COc1ccc(C(=O)Nc2ccccc2)cc1[N+](=O)[O-],inactive
14,O=C(OOC(=O)c1ccccc1)c1ccccc1,inactive
15,COc1cc(OC)c(C(=O)CCCN2CCCC2)c(OC)c1,inactive
16,Cc1[nH]cnc1CN1CCc2c(c3ccccc3n2C)C1=O,inactive
17,CC12CCC(C(=O)C1=O)C2(C)C (stereo not drawn),inactive
18,c1cnccn1,inactive
19,COc1ccccc1OCC(O)COC(N)=O (stereo not drawn),inactive
20,CCC(=O)C=CC1C(C)=CCCC1(C)C (stereo not drawn),inactive

row,Compound,outcome
1,CC1(C)CCC(NC(=O)[C@@H](N)CCC(=O)O)CC1,inactive
2,CCN[C@@H]1C[C@H](N)[C@@H](OC2OC(CN)=CCC2N)[C@H](O)[C@H]1O[C@H]1OC[C@](C)(O)[C@H](NC)[C@H]1O (stereo partly drawn),inactive
3,Nc1ccc2ccccc2c1S(=O)(=O)O,inactive
4,CC(C)Cc1ccc([C@@H](C)C(=O)NS(C)(=O)=O)cc1,inactive
5,Cc1cc(C)c(NC(=O)CN(CC(=O)O)CC(=O)O)c(C)c1Br,inactive
6,CCOC(=O)c1ccc(NC(=O)CN2CCCCC2)cc1,inactive
7,CC(C)CCC[C@@H](C)[C@H]1CC[C@H]2[C@@H]3CC=C4C[C@@H](O)CC[C@]4(C)[C@H]3CC[C@]12C,inactive
8,CCC(=O)OCC(=O)[C@@]1(OC(=O)CC)[C@H](C)C[C@H]2[C@H]3[C@H]([C@@H](O)C[C@@]21C)[C@@]1(C)C=CC(=O)C=C1C[C@H]3Cl,inactive
9,C[Si](C)(C)C,inactive
10,Nc1nc(-c2ccccc2)c(Br)c(=O)[nH]1,inactive
11,O=C(O)CSCC(=O)NC1CCSC1=O (stereo not drawn),inactive
12,O=C(O)c1cccc(C(=O)O)c1C(=O)O,inactive
13,CCCCCCCCCCCCOC(=O)c1ccc(O)cc1,inactive
14,C[N+](C)(C)CCOC(N)=O,inactive
15,Cc1cc(O)cc2c1O[C@](C)(CCC[C@H](C)CCC[C@H](C)CCCC(C)C)CC2,inactive
16,N[C@H]1C(O)O[C@H](CO)[C@@H](O)[C@@H]1O (stereo partly drawn),inactive
17,CO/N=C(\C(=O)N[C@@H]1C(=O)N2C(C(=O)OCOC(=O)C(C)(C)C)=C(/C=C\c3scnc3C)CS[C@H]12)c1csc(N)n1,inactive
18,C=C(C)C1CCC(C)(O)CC1 (stereo not drawn),inactive
19,CCCCCCCCCCCCCCCCCCOP(=O)([O-])OC1CC[N+](C)(C)CC1,inactive
